# According to PubChem BioAssay (NCI):
# Compounds without any hit were thinned out: in the full panel of roughly 83,000, 20% have a hit.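 Single-dose data. Exposure time 48 hours. Values below 10 considered active.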 Values without a mark were called inactive. Active and inactive are the calls of the source.
# Legend:
# Assay in all cases: NCI-60 one-dose screen, 48 h (100 = growth as untreated, 0 = no growth, -100 = all killed)
# Conditions in all cases: 10 µM unless noted
# NCI-H23 lung = system: NCI-H23 lung
# NCI-H226 lung = system: NCI-H226 lung
# NCI-H322M lung = system: NCI-H322M lung
# HOP-62 NSCLC = system: HOP-62 NSCLC
# NCI-H460 lung = system: NCI-H460 lung
# HOP-92 NSCLC = system: HOP-92 NSCLC
# NCI-H522 lung = system: NCI-H522 lung
# A549/ATCC NSCLC = system: A549/ATCC NSCLC
# 786-0 renal = system: 786-0 renal
# COLO 205 colon = system: COLO 205 colon
# DU-145 prostate = system: DU-145 prostate
# K-562 leukemia = system: K-562 leukemia
# MALME-3M melanoma = system: MALME-3M melanoma
# MDA-MB-231 breast = system: MDA-MB-231 breast
# RXF 393 renal = system: RXF 393 renal
# SF-268 CNS = system: SF-268 CNS
# SF-295 CNS = system: SF-295 CNS
# SF-539 CNS = system: SF-539 CNS
# M14 melanoma = system: M14 melanoma
# UACC-257 melanoma = system: UACC-257 melanoma
Compound,growth (NCI-H23 lung),growth (NCI-H226 lung),growth (NCI-H322M lung),growth (HOP-62 NSCLC),growth (NCI-H460 lung),growth (HOP-92 NSCLC),growth (NCI-H522 lung),growth (A549/ATCC NSCLC),growth (786-0 renal),growth (COLO 205 colon),growth (DU-145 prostate),growth (K-562 leukemia),growth (MALME-3M melanoma),growth (MDA-MB-231 breast),growth (RXF 393 renal),growth (SF-268 CNS),growth (SF-295 CNS),growth (SF-539 CNS),growth (M14 melanoma),growth (UACC-257 melanoma) [%]
Cc1cc(N(CCNc2ccnc3cc(Cl)ccc23)Cc2ccc3c(c2)OCO3)nc(N2CCCC2)n1,20.8%,65.4%,13.5%,-25.8% (active),-9.96% (active),60.5%,-28.7% (active),8.39% (active),-92% (active),-78.2% (active),29.7%,-33.2% (active),-72.8% (active),-8.4% (active),-70.7% (active),22.8%,-65.3% (active),-93.3% (active),-78.2% (active),–
CN1CCN(Cc2ccc(NC(=O)c3[nH]ncc3Nc3ncnc4sc5c(c34)CCCC5)cc2)CC1,-63.7% (active),-51.9% (active),-50.8% (active),-72% (active),-62.2% (active),-21.1% (active),-76.1% (active),-58.2% (active),-92.2% (active),-93% (active),-86.7% (active),-60.6% (active),-75.4% (active),-57.8% (active),-92.9% (active),-44.3% (active),-87.9% (active),-100% (active),-95.2% (active),–
Clc1ccc(/C=C/c2cc(N3CCOCC3)c3cc(Cl)c(Cl)cc3n2)cc1,100%,85.5%,94.3%,122%,95%,96.6%,-43.7% (active),79.9%,-11% (active),98.1%,60.2%,86.3%,56%,59.3%,81.1%,58%,95.9%,62.3%,98.5%,–
O=C(Cn1c(=O)ccn(CCCCCCCCOc2ccc(Br)cc2)c1=O)Nc1ccc(Oc2ccc(Cl)cc2)cc1,47.8%,56.6%,102%,67.1%,56.8%,22.4%,44.6%,54.4%,65.7%,76.7%,73.7%,40.5%,69.8%,66.6%,79.8%,71.1%,52.9%,61.9%,70.1%,–
C/C(=C(/c1ccc(Cl)cc1)c1ccc(OCCN2CCCC2)cc1)c1ccccc1,71.2%,83.3%,82.5%,90%,41.5%,84.2%,58.9%,66.7%,75.2%,24.3%,86.4%,6.72% (active),62.4%,61.3%,66.6%,87.9%,77.5%,58.8%,28.3%,44.7
CCN1CCN(c2cc(C)nc(N(CCCNc3ccnc4cc(Cl)ccc34)Cc3cccs3)n2)CC1,49%,57.6%,12%,-25.4% (active),5.44% (active),11.6%,8.27% (active),20.1%,-71.8% (active),-80.2% (active),26.4%,-14.2% (active),-85.7% (active),-20% (active),-53.8% (active),7.31% (active),-69.4% (active),-89.8% (active),-84% (active),–
O=C1CSC(c2c(F)cccc2Cl)N1NC(=O)C(O)(c1ccccc1)c1ccccc1 (configuration not stated),98.7%,95.3%,102%,86.8%,113%,86.3%,88.4%,96.2%,97%,104%,108%,80.3%,82.1%,93%,–,112%,94.3%,100%,94.5%,–
C=CC[n+]1c(/C=C/C=C2\N(C)c3ccccc3C2(C)C)sc2ccc(OC)cc21,11.6%,10.8%,26.2%,14.4%,7.84% (active),-4.42% (active),3.52% (active),16.6%,26.8%,-37.4% (active),25.6%,10.3%,5.31% (active),26.1%,–,32.7%,-17.7% (active),25.7%,23%,–
Cc1cc2c(-c3nc4ccccn4c3NC34CC5CC(CC(C5)C3)C4)c(O)c(O)cc2c(O)c1-c1c(C)cc2c(-c3nc4ccccn4c3NC34CC5CC(CC(C5)C3)C4)c(O)c(O)cc2c1O,-1.87% (active),12.7%,30.2%,1.34% (active),5.53% (active),-9.41% (active),-5.03% (active),2.96% (active),-12% (active),6.77% (active),19.2%,7.38% (active),7.47% (active),21.9%,12.2%,17%,1.49% (active),-1.69% (active),-0.979% (active),–
CC(C)c1ccc(/C=N/Nc2nc3ccccc3s2)cc1,80.4%,81.7%,96%,87.8%,95.2%,82.5%,85%,85.8%,108%,88.5%,101%,85.5%,62.9%,81.6%,–,99.2%,98.5%,103%,94.5%,–
Cc1ccccc1Nc1nc2nonc2nc1Nc1cccc(C)c1C,17.9%,48.6%,80.7%,72.1%,41.1%,22.5%,3.35% (active),27.4%,65.9%,59.2%,71.9%,39.5%,78.6%,72.7%,–,72.8%,41.5%,88.1%,58.4%,–
NC(=O)c1n[nH]n2c1nc(=O)c1c3c(sc12)CCCC3,101%,91.4%,101%,96.5%,109%,91.7%,102%,92.7%,106%,103%,110%,89.5%,109%,101%,–,105%,102%,102%,98%,–
C=C1C[C@H](O)[C@H](Br)C(C)(C)[C@@]12CCC(C)=C(Cl)C2,12.9%,14.8%,40.3%,35.6%,13%,23.6%,15.7%,6.49% (active),16.7%,-79.1% (active),22.7%,12.3%,38.5%,22.4%,–,30.9%,-3.01% (active),34%,-19.7% (active),–
N#Cc1cc2[nH]c3ccc(OC(F)(F)F)cc3c2oc1=O,83.7%,82.4%,93.5%,56.6%,87.6%,104%,42.4%,91.3%,93.9%,86.8%,99.4%,28.8%,79.6%,84.6%,76.8%,75.5%,80.3%,90%,68.4%,–
CCCc1cc2cc(-n3nc(C)c4c3CC(C)(C)CC4=O)cc(NC3CCC(O)CC3)c2c(=O)[nH]1 (configuration not stated),29.8%,33.8%,58.2%,28.5%,17.6%,-25.7% (active),40.8%,21%,26.1%,-10.1% (active),38.8%,10%,29.9%,-0.14% (active),–,50.2%,-35.6% (active),37.8%,23.6%,–
Cc1ccsc1C(NC(=O)c1ccccc1)c1cc(Cl)c2cccnc2c1O (configuration not stated),28.1%,38.5%,32%,15%,7.44% (active),35%,9.39% (active),14.3%,18.2%,11.7%,41.2%,10.4%,47.4%,37.8%,–,31.6%,1.35% (active),18.7%,12.3%,–
